Laboratory results as given in PubChem BioAssay AID652015 (National Center for Advancing Translational Sciences (NCATS), 2013).
Records with an inconclusive call do not appear. Activity calls are given as the source filed them. The call rests on the fitted dose curve; in most records, active means well fitted inhibition curve with a large enough effect; inconclusive means small, poorly fitted or top-dose-only effect; inactive means no such curve, though single readings can be large or run the other way.

target: Coelenterazine h 2-monooxygenase (Renilla reniformis) (UniProt P27652); experiment: qHTS Assay for Inhibitors of Sea Pansy Luciferase from the GSK Published Protein Kinase Inhibitor Set; conditions: purified Renilla luciferase, luminescence; series mostly up to 57.5 µM
Sequence (P27652 whole entry, looked up): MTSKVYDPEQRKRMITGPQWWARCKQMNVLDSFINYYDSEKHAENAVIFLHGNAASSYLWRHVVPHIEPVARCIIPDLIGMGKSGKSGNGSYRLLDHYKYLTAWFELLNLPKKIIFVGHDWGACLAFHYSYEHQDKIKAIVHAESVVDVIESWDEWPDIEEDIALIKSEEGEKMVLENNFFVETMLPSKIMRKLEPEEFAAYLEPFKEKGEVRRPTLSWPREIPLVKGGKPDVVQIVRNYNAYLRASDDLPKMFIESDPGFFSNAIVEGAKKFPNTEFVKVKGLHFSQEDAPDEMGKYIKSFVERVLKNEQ
How it was run: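 qHTS (roughly 60 uM down to 300 pM) against 1 nM Renilla luciferase, substrate coelenterazine h 5 uM, Tris acetate pH 7.5 buffer with NaCl, Tween-20 and BSA. Luminescence measured after an average 2 min incubation.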

Potency, inactive:
Nc1nccc(-c2c(-c3ccc(F)cc3)nn3cc(C(F)(F)F)ccc23)n1
CN(c1ccc(NC(=O)Nc2c(Cl)cccc2Cl)cc1)c1ccnc(Nc2cccc(CS(C)(=O)=O)c2)n1
CNC(=O)c1cccc(C#Cc2cncnc2Nc2ccc(OCc3cccc(F)c3)c(Cl)c2)c1
CCn1c(-c2nonc2N)nc2ccc(F)cc21
NC(=O)c1ccc2c(-c3ccnc(NCCCO)n3)c(-c3ccc(F)cc3)nn2c1
Cc1cccc(Oc2nccc(-c3c(-c4ccc(F)cc4)ncn3C3CCNCC3)n2)c1C
CN(c1ccc(NC(=O)Nc2ccc(OC(F)(F)F)cc2)cc1)c1ccnc(Nc2cccc(S(N)(=O)=O)c2)n1
O=C1N=c2ccc(N=Cc3c(O)[nH]c4ccccc34)cc2=N1
CS(=O)(=O)CCNCc1ccc(-c2ccc3ncnc(Nc4ccc(OCc5ccccc5)c(Cl)c4)c3c2)o1
Fc1ccc(-c2ncn(C3CCNCC3)c2-c2ccnc(Oc3ccc(F)c(F)c3)n2)cc1
CCNC(=O)OC1CNC(C#Cc2cc3ncnc(Nc4ccc(OCc5cccc(F)c5)c(Cl)c4)c3s2)C1 (stereo unspecified)
N#Cc1cccc(Nc2nccc(-c3cnn4ncccc34)n2)c1
Nc1nc(-c2cccc(Cl)c2)c(-c2ccc3ncccc3n2)s1
O=C(Nc1n[nH]c2nc(-c3ccco3)c(Br)cc12)C1CC1
O=C(Nc1n[nH]c2nc(-c3ccco3)ccc12)C1CC1
CC(C)COC(=O)c1ccc2[nH]c(O)c(C=Nc3ccc(S(N)(=O)=O)cc3)c2c1
